A selection: hits, their analogues and other compounds. The true share with any hit is near 21%.
ELG1 repair inh: inhibitors of ELG1-dependent DNA repair in HEK293T cells | HEK293T ELG1-luciferase reporter, luminescence, 16 h; DNA damage induced by 5-fluorouridine | Potency, µM (titrated, usually from 46.1 µM), without a hit: at the top dose activity change, negative = inhibition, most hits filed as inhibitors | 330,000 tested, 2.3% active; note: potency is the fitted concentration of half-maximal effect; nearly all actives have a fitted effect of over 55% in size
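HEK293T cells expressing luciferase-tagged ELG1 (2,000/well) received 5-Fluorouridine plus compound or DMSO for 16 hr at 37 °C. Luciferase was read by ONE-Glo luminescence after 30 min at room temperature.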
DT40 TDP1 CPT: DT40-hTDP1 cell growth loss with CPT; Potency, µM (top dose mostly 46.2 µM), for inactives: top-dose activity change, negative = growth inhibition, actives largely listed as inhibitors; chicken DT40 Tdp1-/-;hTDP1 cells + 20 nM CPT, ATP luminescence, 48 h; 420,000 tested, 12% active; note: potency is the fitted concentration of half-maximal effect; nearly all actives have a fitted effect of over 55% in size
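Cell growth measured by CellTiter-Glo luminescence after a minimum 48 h, 37 C compound exposure with 20 nM CPT in Tdp1-knockout DT40 cells stably expressing hTDP1, seeded 400/well; qHTS titration format.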
DT40 TDP1 no CPT: qHTS for Inhibitors of human tyrosyl-DNA phosphodiesterase 1 (TDP1): qHTS in cells in absence of CPT | DT40 Tdp1-/- hTDP1 cells, no CPT, ATP luminescence, 48 h | Potency, µM (top dose mostly 46.2 µM), for the others: at the top dose activity change, negative = growth inhibition, hits mostly inhibitors | 420,000 tested, 15% active | AID 686978, 2013; note: potency is the fitted concentration of half-maximal effect; nearly all actives have a fitted effect of over 55% in size
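Growth of hTDP1-complemented DT40 Tdp1-knockout cells is measured by ATP luminescence after at least 48 hr compound exposure at 37 °C, with DMSO substituting for the 20 nM CPT used in the parallel screen.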
IL-1B inflam inh: blocks inflammasome-driven IL-1 beta release; THP-1 LPS/ATP IL-1B secretion, AlphaLISA, 16 h; stronger effect = lower value; activity change, % at 57.5 µM; 360,000 tested, 4.7% active; in the data active = activity change below about -50%; inconclusive = mostly about -30% to -49%
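Secreted IL-1B measured by AlphaLISA bead assay after 16 h compound exposure of THP-1 cells; compounds (final up to 57.5 uM) added 1 h before LPS (250 ng/mL) and ATP (1.25 mM) stimulation; lower signal means less secretion.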
VP16 counter: counter-screen for ROR gamma inhibitors: Gal4-VP16 reporter. Drosophila S2 Gal4-VP16 UAS-luciferase, luminescence, 20 h. AID 2546. Potency, µM (doses to about 53.6 µM), without a hit: top-dose activity, negative = inhibition, most hits filed as inhibitors. 310,000 tested, 3.5% active;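 note: Gal4-VP16 expression switched on by copper sulfate through the metallothionein promoter; potency is the fitted concentration of half-maximal effect; nearly all actives have a fitted effect of over 50% in size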
RORg inh: inhibitors of mouse ROR gamma transcriptional activity | Drosophila S2 Gal4-RORgamma UAS-luciferase reporter, 20 h | Potency, µM (series often up to 53.6 µM), without a hit: top-dose activity change, negative = inhibition, usual class: inhibitors | 310,000 tested, 5.4% active | AID 2551; note: potency is the fitted concentration of half-maximal effect; nearly all actives have a fitted effect of over 60% in size
Target sequence (P51450 whole entry, looked up, the tested form may be a part): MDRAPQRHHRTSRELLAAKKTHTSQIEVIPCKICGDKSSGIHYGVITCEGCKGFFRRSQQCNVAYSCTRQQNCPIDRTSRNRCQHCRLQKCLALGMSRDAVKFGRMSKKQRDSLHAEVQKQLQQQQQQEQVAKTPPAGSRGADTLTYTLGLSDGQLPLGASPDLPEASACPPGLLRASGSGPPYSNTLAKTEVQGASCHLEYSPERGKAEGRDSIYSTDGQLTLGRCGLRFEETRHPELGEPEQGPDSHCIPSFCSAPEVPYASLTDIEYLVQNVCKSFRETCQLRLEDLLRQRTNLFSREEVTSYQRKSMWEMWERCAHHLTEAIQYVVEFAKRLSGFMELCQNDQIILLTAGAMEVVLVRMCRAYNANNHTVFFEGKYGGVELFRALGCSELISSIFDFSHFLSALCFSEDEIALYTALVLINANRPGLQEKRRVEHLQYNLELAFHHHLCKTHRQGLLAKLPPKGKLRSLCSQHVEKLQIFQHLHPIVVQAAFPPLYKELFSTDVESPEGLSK
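Stably transfected Drosophila Schneider cells are the test system, with ROR gamma fused to Gal4 and luciferase under UAS control; luminescence is read after 20 hr of 700 uM copper sulfate induction at ambient temperature.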
Active calls of the source: *; ? = inconclusive; · = not tested or not shown; [ ] = dose if it differs, or a comment. Unless noted, calls come from the whole dose curve; as a rule, active = well fitted curve in the direction sought with a large enough effect; inconclusive = small, poorly fitted or top-dose-only effect, or another doubt; inactive = no such curve, though single readings can be large; an effect the other way counts as inactive or inconclusive. % is set by controls: 0 for no effect and ±100 for the full control effect.

SMILES	ELG1 repair inh	DT40 TDP1 CPT	DT40 TDP1 no CPT	IL-1B inflam inh	VP16 counter	RORg inh
Cc1ccc(OCC(=O)N/N=C\c2cn(Cc3ccccc3)c3ccccc23)cc1C	-14%	?	?	27	?	11µM*
O=C(NCCN1CCOCC1)c1cc(-c2ccc(Br)cc2)on1	1%	-28%	-5%	6	4%	19%
CCc1c(C(=O)NNC(=S)NCc2ccccc2)csc1C	?	-22%	?	-21	-15%	6.3µM*
CCN(CCNC(=O)C1CCC(=O)N1Cc1ccc(C)cc1)c1ccccc1 (centres undefined)	-7%	-19%	-16%	-1	-4%	18%
CCC(=O)N1c2ccccc2CC1C(=O)NCCN1CCN(c2cccc(C)c2C)CC1 (centres undefined)	·	23µM*	?	·	·	·
CCOC(=O)N1CCN(S(=O)(=O)c2ccc(C(=O)N(CCCN(C)C)c3nc4ccc(Cl)cc4s3)cc2)CC1	?	?	18µM*	-96*	?	?
O=C(NCc1ccncc1)c1ccc(-c2ccc(F)c(F)c2)c2ccoc12	·	4.1µM*	6.5µM*	-16	·	·
CC(=O)N1CCN(C(c2ccccc2)c2ccccc2)CC1	·	0%	-27%	20	·	28%
CC(Sc1cccc[n+]1[O-])C(=O)NC1CCCCC1C (centres undefined)	?	-3%	31%	22	·	·
Cc1ccc(C(=O)OCc2cc(=O)n3nc(-c4cccs4)sc3n2)cc1	·	-10%	-22%	·	·	·
CC1C(=O)N(Cc2cn(CC3CCCCC3)nn2)CCS(=O)(=O)N1Cc1ccc(-c2ccc(F)nc2)cc1 (centres undefined)	·	?	-24%	2	·	·
CC1C/C(=N/N2C(=O)CSC2=S)CC(C)(C)C1 (centres undefined)	-2%	-39%	-44%	28	-8%	10µM*
CCOC(=O)c1[nH]c(C)c(C(=O)OCC(=O)NC(C)c2ccc(F)cc2)c1C (centres undefined)	-8%	1.6µM*	1.2µM*	0	·	·
OC[C@@H]1CN(Cc2ccc(-c3ccccc3)cc2)C[C@H](n2cnc3c(Nc4ccccc4)ncnc32)O1	·	4.1µM*	?	?	·	·
NS(=O)(=O)c1cccc(NC(=O)CSc2ncc(C(F)(F)F)cc2Cl)c1	3%	-40%	-29%	-111*	-3%	5%
Cc1ccc(C(=O)CSc2nc(C)cc(C)c2C(N)=O)cc1	19%	?	?	-52*	?	-25%
CN1CCC(N(C)S(=O)(=O)c2ccc(NC(=O)Cc3ccc(F)cc3)cc2)CC1	-9%	4%	3%	-15	·	·
COc1ccc(NC(=O)c2cc(-c3ccccc3)nc3c2c(C)nn3-c2ccccc2)c(OC)c1	-27%	?	?	5	-19%	-38%
COc1ccc(S(=O)(=O)Oc2c(OC)cc(C(=S)N3CCOCC3)cc2OC)cc1	-14%	5%	0%	21	2%	-6%
CCCCC1=CC2=C(c3ccco3)C(=O)C(C)(OC(=O)c3ccc(OC)cc3)C(=O)C2=CN1CCc1ccccn1 (centres undefined)	-12%	5.8µM*	9.2µM*	-7	4%	15%
CN1CCN(S(=O)(=O)c2ccc(NC(=S)NC(=O)C3CCC3)cc2)CC1	-8%	-17%	?	15	-2%	-6%
COc1ccccc1NC(=O)C(=O)NCCC1CCCCN1S(=O)(=O)c1ccc(F)cc1 (centres undefined)	?	15µM*	18µM*	-24	·	·
CC(C)Cc1cc(C(=O)N2CCCC(CCC(=O)N(C)CCc3ccccn3)C2)no1 (centres undefined)	?	-7%	3%	30	1%	17%
Cc1noc(C)c1NC(=O)N(C)C[C@@H]1Oc2ncc(Br)cc2C(=O)N([C@@H](C)CO)C[C@@H]1C	·	-1%	39%	25	·	·
c1ccc(CSc2nnnn2-c2ccccc2)cc1	?	-20%	0%	?	9%	40%
SMILES	ELG1 repair inh	DT40 TDP1 CPT	DT40 TDP1 no CPT	IL-1B inflam inh	VP16 counter	RORg inh
Cc1sc2nc(CN3CCN(c4ccc(O)cc4)CC3)[nH]c(=O)c2c1C	21µM*	?	?	31	-3%	-1%
CC(C)CC1C(=O)N(Cc2cn(CCC3OCCCO3)nn2)CCS(=O)(=O)N1Cc1ccc(-c2ccccc2)cc1 (centres undefined)	·	?	?	17	·	·
CO/N=C(/C(=O)N[C@@H]1C(=O)N2C(C(=O)O)=C(C[n+]3ccc(N)n3CCO)CS[C@H]12)c1csc(N)n1	·	·	·	·	-4%	8%
Cc1ccc(C#CC2C=CC(Oc3ccc4c(c3)OCO4)C(CO)O2)c(C)c1 (centres undefined)	·	·	·	·	-6%[10 µM]	18%[10 µM]
Cc1ccc(C2=NNC(=Nc3ccc(F)cc3)SC2)cc1	-3%	?	?	-74*	?	?
CO/N=C(/C(=O)NC1C(=O)N2C(C(=O)O)=C(COC(N)=O)CSC12)c1ccco1 (centres undefined)	·	7%	0%	·	-2%	8%
Cc1sc2ncnc(NCC(O)c3ccccc3)c2c1C (centres undefined)	-3%	7.3µM*	4.6µM*	-26	16µM*	?
COc1ccccc1NS(=O)(=O)c1ccc(C(=O)NCC(c2ccc(F)cc2)N2CCOCC2)cc1 (centres undefined)	-6%	?	-43%	17	·	·
COc1ccc(CNC(=O)Cn2c(=O)c3cccn3c3cccnc32)cc1	·	-5%	-27%	·	·	·
CC(C)n1nnnc1C1c2ccccc2C(=O)N1CCCn1ccnc1 (centres undefined)	·	5%	1%	5	·	·
O=C(CSc1nnc(CN2CCCC2)n1-c1ccccc1)c1ccc2c(c1)OCO2	6%	?	16µM*	-27	·	·
O=C(C1CC1)N1CCN(c2nc3c(F)cc(F)cc3s2)CC1	·	?	15µM*	·	·	·
O=C(COC(=O)c1ccc([N+](=O)[O-])o1)NC1CCCCC1	16%	0.0082µM*	0.0082µM*	27	·	·
